Our source for the AC50 and activity, negative = inhibition values is PubChem BioAssay AID1851 (National Center for Advancing Translational Sciences (NCATS), 2009).

The whole screen tested about 16,000 compounds, of which about 2,600 (16%) were called active. Another 20% or so got no clear call; they are omitted. These entries were drawn from the full list. Unmarked numbers belong to inactive results. Calls follow the shape of the dose curve; as a rule, active = well fitted curve in the direction sought with a large enough effect; inconclusive = small, poorly fitted or top-dose-only effect, or effect the other way; inactive = no such curve, though single readings can be large or run the other way.
% is scaled to controls: 0 for no effect and ±100 for the full control effect.

In the assay the target is Cytochrome P450 2D6 (Homo sapiens) (UniProt P10635). As to the kind of experiment: Cytochrome panel assay with activity outcomes. As to conditions: recombinant CYP, pro-luciferin dealkylation, luminescence, p450-cyp2d6; series mostly up to 57.1 µM.
Chain of Cytochrome P450 2D6 (Homo sapiens) (P10635 whole entry, looked up): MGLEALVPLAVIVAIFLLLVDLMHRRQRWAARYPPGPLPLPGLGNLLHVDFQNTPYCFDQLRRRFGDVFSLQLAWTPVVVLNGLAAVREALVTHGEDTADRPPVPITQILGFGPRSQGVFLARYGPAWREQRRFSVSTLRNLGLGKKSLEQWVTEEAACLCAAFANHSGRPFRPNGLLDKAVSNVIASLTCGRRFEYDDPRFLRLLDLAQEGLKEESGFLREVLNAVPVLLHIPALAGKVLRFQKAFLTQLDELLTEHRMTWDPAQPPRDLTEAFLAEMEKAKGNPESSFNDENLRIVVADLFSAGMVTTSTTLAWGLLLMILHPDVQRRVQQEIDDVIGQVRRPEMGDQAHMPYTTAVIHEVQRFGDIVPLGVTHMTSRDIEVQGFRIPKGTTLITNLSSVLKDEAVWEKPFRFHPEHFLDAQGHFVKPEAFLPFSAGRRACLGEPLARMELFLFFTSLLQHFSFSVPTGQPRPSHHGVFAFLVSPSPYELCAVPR
With `Cc1ccc(S(=O)(=O)N[C@H](C(=O)N2CCC(C(=O)NCC(=O)O)CC2)C(C)C)cc1`, the AC50 entry was “inactive”.

Consider `CCOc1ccc(CC(=O)Nc2sc(Cc3ccccc3)c(C)c2C(N)=O)cc1OCC`, for which the AC50 result is “inactive”.

Take `Cc1nc2ncnn2c(C)c1CCC(=O)NCc1ccccc1`: the AC50 result was “inactive”.

As for `COc1cc(C(=O)Oc2ccccc2/C=N/NC(=O)c2ccc(C)cc2)cc(OC)c1OC`, the AC50 entry is “inactive”.

With `O=C(O)c1cc(N=Nc2ccc([N+](=O)[O-])cc2)ccc1O`, the activity, negative = inhibition is -8.54% [at 11.4 µM].

As to `Cn1c(=O)cc(OCCCC(=O)N2CCN(c3ccccc3)CC2)c2ccccc21`, the AC50 entry is “inactive”.

`O=C(O)c1cc(S(=O)(=O)N2CCCCC2)ccc1F`: the AC50 entry was “inactive”.

In the case of `CS(=O)(=O)N1CCC[C@@]2(CCN(C(=O)Nc3cccc(C#N)c3)C2)C1`, the AC50 entry was “inactive”.

With `Cc1ccc(Cl)c(Nc2ccccc2C(=O)O)c1Cl`, the AC50 result is “inactive”.

On to `COc1cc2c3cc1Oc1c(OC)c(OC)cc4c1[C@@H](Cc1ccc(O)c(c1)Oc1ccc(cc1)C[C@@H]3N(C)CC2)CN(C)C4`, for which the activity, negative = inhibition is 2.38% [at 11.4 µM].

`O=C(Nc1ccc2c(c1)OCCO2)c1cc2sccc2n1Cc1ccccc1`: the AC50 was 7.94 µM (active).

On to `COc1ccc(-n2c(=O)c(C)nc3cnc(OC)nc32)cc1`, for which the AC50 result was “inactive”.

`Cc1ccc(C(=O)Nc2ccc(Cc3ccncc3)cc2)cc1[N+](=O)[O-]`: the AC50 is 1.41 µM (active).

Take `CO[C@@H]1COC(=O)C/C=C\[C@@H](C)COC(=O)[C@H](COCc2ccccc2)NC(=O)C/C=C\[C@H]1C`: the activity, negative = inhibition is 10.2% [at 11.4 µM].

Consider `CN[C@@H]1NC(=O)c2ccccc2N1Cc1ccc(F)cc1`, for which the activity, negative = inhibition is 10.6% [at 11.4 µM].

In the case of `CCOC(=O)c1cc(CC)sc1NC(=O)C(c1ccccc1)c1ccccc1`, the AC50 result was “inactive”.

Consider `c1ccc2c(CSCc3cccc4ccccc34)cccc2c1`, for which the activity, negative = inhibition was 9.11% [at 11.4 µM].

Consider `COCCNc1ncnc2ccc(-c3ccc(C(=O)N(C)C)cc3)cc12`, for which the AC50 result is “inactive”.

With `COc1ccc(CCNC[C@H](O)c2ccc(O)cc2)cc1OC`, the AC50 result was “inactive”.

For the compound `CC(=O)c1c(O)c(C)c(-c2ccccc2)n(-c2ccccc2)c1=O`, the AC50 result is “inactive”.

As for `CN(c1ccccc1)c1nc(-n2ccnc2)nc(-n2ccnc2)n1`, the AC50 was 11.2 µM (active).

Take `CCC(CC)C(=O)Nc1cccc(C(=O)Nc2ccc(OC)cc2[N+](=O)[O-])c1`: the AC50 result is “inactive”.

On to `CCc1cc2c(nc1CC)CCN(CC/C(C)=N/O[C@@H](C)CN1CCCc3nc(C)c(C)cc31)C2`, for which the AC50 was 3.98 µM (active).

`CCCCOC(=O)CSCC(=O)Nc1cc(C)on1`: the AC50 entry is “inactive”.

Consider `CCOC(=O)Nc1ccc(C)cc1NC(=O)OCC`, for which the AC50 entry was “inactive”.

`CCc1nnc(SCc2ccc(OC(C)C)cc2)n1N`: the AC50 entry is “inactive”.

For the compound `O=C(c1ccncc1)N1CCC2(CC1)CN(C(c1ccccc1)c1ccccc1)C2`, the AC50 is 0.0251 µM (active).

Take `Nc1c(S(=O)(=O)c2ccccc2)c2nc3ccccc3nc2n1Cc1ccco1`: the AC50 is 25.1 µM (active).

For `O=C(c1ccncc1)N1CCC2(CC1)CCN(C(c1ccccc1)c1ccccc1)CC2`, the AC50 is 3.16 µM (active).

On to `NC(N)=Nc1nc(CCN2C(=O)c3ccccc3C2=O)cs1`, for which the half-maximal activity concentration (AC50) is 15.8 µM (active).

With `COCCn1c(=O)cnc2cnc(Nc3ccccc3)nc21`, the AC50 entry is “inactive”.

For `CC[N+](CC)(CC)CC`, the AC50 entry was “inactive”.

For `Cc1sc(NC(=O)c2ccco2)c(C(c2ccncc2)N2CCOCC2)c1C` (configuration not stated), the AC50 result is “inactive”.

With `COc1cccc(Cn2c(=O)c(-c3cccc(C#N)c3)nc3cnc(Nc4ccccc4)nc32)c1`, the AC50 result is “inactive”.

For `COc1nc(OCCNC(C)=O)nc(N(C)C)n1`, the AC50 entry was “inactive”.

`CC(=O)c1ccc(NC(=O)C2CC(c3ccc(F)cc3)=NO2)cc1` (configuration not stated): the AC50 entry was “inactive”.

Take `O=C(N/N=C/C1C(c2ccccc2)C1(Cl)Cl)c1cccc(Br)c1` (configuration not stated): the AC50 is 7.08 µM (active).

On to `O=C(Nc1ccccc1)c1cc(-c2ccccc2Cl)no1`, for which the AC50 entry was “inactive”.

Turning to `O=C(CN1C(=O)C2C3C=CC(C3)C2C1=O)Nc1ccc(C(=O)O)cc1` (configuration not stated), the AC50 result was “inactive”.

With `Cn1c(=O)c(-c2ccc(F)cc2)nc2cnc(N3CCOCC3)nc21`, the AC50 result was “inactive”.

Consider `O=S(=O)(O)c1nc2ccccc2n1Cc1ccccc1`, for which the AC50 result is “inactive”.

For `Cc1cc(N)c2cc(NC(=O)Nc3ccc4nc(C)cc(N)c4c3)ccc2n1`, the activity, negative = inhibition was 7.45% [at 11.4 µM].

On to `Fc1ccc(Cn2c(SCc3ccc(F)c(C(F)(F)F)c3)nnc2C(F)(F)F)cc1`, for which the AC50 was 15.8 µM (active).

As to `COc1ccc(C/C(N)=N/OC(=O)Cc2ccccc2)cc1OC`, the AC50 entry was “inactive”.

As to `O=C(O)c1cccc(SSc2cccc(C(=O)O)c2)c1`, the activity, negative = inhibition was -12% [at 11.4 µM].

`O=C(Cc1csc(Nc2nc(=S)[nH]c3ccccc23)n1)NCc1cccc(Cl)c1`: the AC50 entry was “inactive”.

For the compound `COc1ccc(NC(=O)N2CC3(CCN(C(=O)c4ccc(OC)cc4)CC3)C2)cc1`, the AC50 entry was “inactive”.

With `C[C@H]1CCCC=CC2C[C@H](OC(=O)CN(C)C)C[C@@H]2[C@@H](O)/C=C\C(=O)O1` (some centres not stated), the activity, negative = inhibition is 9.34% [at 11.4 µM].

Consider `O=[N+]([O-])c1ccc(N2CCC(=NOCc3ccc(Cl)cc3)CC2)cc1`, for which the AC50 entry is “inactive”.

As to `COCCCNC(=O)CCC(=O)Nc1ccc2nc(N3CCOCC3)cc(C)c2c1`, the AC50 entry was “inactive”.

Take `O=C(NCC(c1cccs1)N1CCOCC1)c1ccco1` (configuration not stated): the AC50 entry is “inactive”.

For the compound `Cc1cccc(NC(=O)CCS(=O)(=O)c2cccc3nsnc23)c1C`, the AC50 result is “inactive”.

For the compound `CN(Cc1ccco1)c1ccnc(-c2cccc(NS(C)(=O)=O)c2)n1`, the AC50 was 20 µM (active).

`COc1cc(CC(=O)O)ccc1O`: the AC50 result is “inactive”.

For the compound `C[C@@H](C(=O)NCc1ccccn1)[C@@H]1C[C@@]1(C)[C@@H](NC(=O)OCc1ccccc1)c1ccccc1`, the AC50 was 12.6 µM (active).

`Cc1cc(=O)oc2cc(O)ccc12`: the AC50 result is “inactive”.

As to `C#CCN(C)Cc1ccccc1`, the AC50 entry is “inactive”.

Take `CCCC1(C(=O)OC)C=C2C(=C(C)C(=O)C2C)CN1` (configuration not stated): the AC50 entry is “inactive”.

With `COc1ccc(CC(=O)Nc2cccc(/C(C)=N/NC(=O)c3cccc([N+](=O)[O-])c3)c2)cc1`, the AC50 result is “inactive”.

Turning to `CC(=O)N(/N=C1\Sc2ccccc2C1=O)c1ccccc1C`, the AC50 entry is “inactive”.

On to `CC(C)(CO)N1CCN(C(=S)Nc2ccccc2)CC1`, for which the activity, negative = inhibition is -13.1% [at 11.4 µM].

Take `COc1cc(/C=C2/C(=N)N3C=CSC3=NC2=O)ccc1OCCCOc1ccccc1C`: the AC50 result was “inactive”.

Take `COc1ccc(N2C(=O)CC(S/C(N)=N/N=C(\C)c3cccs3)C2=O)cc1` (configuration not stated): the AC50 result was “inactive”.

As for `Cc1cccc(OCCCC(=O)Nc2ccc(N3CCCCC3)cc2)c1`, the AC50 is 0.891 µM (active).

On to `Nc1cc(=O)nc(SCC(=O)Nc2cccc3ccccc23)n1CCc1ccccc1`, for which the AC50 result is “inactive”.

Turning to `Cc1nn(Cc2c(F)c(F)c(F)c(F)c2F)c(C)c1NC(=O)c1c(-c2ccccc2)nn(-c2ccccc2)c1C`, the AC50 result was “inactive”.

Turning to `CCC1(C)Nc2ccccc2C(=O)N1O` (configuration not stated), the AC50 entry was “inactive”.

A word on the AC50: it is the concentration at which the activity in the assay is half-maximal.
